Screens from PubChem.
Shown are actives, neighbours in structure and some others; about 7.9% of the full set was active somewhere.
LASV entry inh: Lassa virus entry inhibition | Potency, µM (top dose mostly 37.9 µM), for the others: top-dose activity change, negative = inhibition, most hits filed as inhibitors | Lassa virus pseudotype entry inhibition, cell reporter | AID 540256 | 300,000 compounds, 1.2% hits; calls by dose curve; tested in HEK293 cells; also: potency is read from the fitted curve at half-maximal effect; nearly all actives have a fitted effect of over 50% in size
HCV inh: inhibitors of hepatitis C virus infection; Potency, µM (titrated, usually from 41.8 µM), for the others: at the highest dose activity change, negative = inhibition, actives largely listed as inhibitors; 340,000 compounds, 3.4% hits; Huh7.5.1 HCVcc-Cre infection, luciferase reporter, 44 h; AID 651820; active = well fitted inhibition curve with a large enough effect; inconclusive = small, poorly fitted or top-dose-only effect, or another doubt; inactive = no such curve, though single readings can be large or run the other way; also: potency is read from the fitted curve at half-maximal effect
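Infectious HCV cell culture screen: compound-treated cells (1,000/well, pre-plated 4 h) are infected with HCVcc-Cre at roughly 0.5 moi and grown 44 h. Infection is quantified by luciferase signal after 15 min substrate incubation at room temperature.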
Marburg entry inh: blocks Marburg virus binding to or entry into cells. Marburg virus pseudotyped entry inhibition, cell reporter. Potency, µM (doses to about 37.8 µM), for inactives: at the top dose activity change, negative = inhibition, usual class: inhibitors. 300,000 compounds, 1.8% hits. AID 540276; calls by dose curve; tested in HEK293 cells; also: potency is read from the fitted curve at half-maximal effect
FMDV inh: antivirals against foot and mouth disease virus. FMDV antiviral cell-based qHTS. 410,000 compounds, 1.2% hits. Potency, µM (top dose mostly 57.9 µM), without a hit: at the top dose activity change, negative = inhibition, actives largely listed as inhibitors; calls by dose curve; tested in HEK293T cells; also: read-out not given here; potency is read from the fitted curve at half-maximal effect; nearly all actives have a fitted effect of over 45% in size
HCMV antiviral: blocks human cytomegalovirus replication; 410,000 compounds, 4.5% hits; AID 1259415; activity change, negative = inhibition, % at 57.5 µM; HFF cells, HCMV-luciferase reporter, 72 h; stronger effect = lower value; in the data active = activity change below about -60%; inconclusive = no clear call, values can overlap the other calls; inactive = above about -39%
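Screen run at 2 compound doses on HFFs infected with reporter HCMV, MOI 1 PFU/cell. Luciferase activity from cell lysates at 72 h post infection gave inhibition relative to buffer-only and Salinomycin wells.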
* hit, by the source's call; ? = inconclusive; nt = no result shown; [ ] = dose if it differs, or a comment. % is scaled to controls: 0 for no effect and ±100 for the full control effect.

SMILES | LASV entry inh | HCV inh | Marburg entry inh | FMDV inh | HCMV antiviral
S=C1NC2(CCCCCC2)NN1c1ccccc1 | nt | nt | nt | nt | 18
CCOC(=O)c1ccc(N2C(=O)c3n[nH]c(-c4ccco4)c3C2c2ccc(F)cc2)cc1 (stereo unspecified) | ? | nt | ? | ? | -89*
CCS(=O)(=O)Nc1ccc(C2=NN(C(=O)c3ccco3)C(c3ccc(C)cc3)C2)cc1 (stereo unspecified) | 16µM* | ? | ? | ? | -3
O=C1c2ccccc2C(=O)c2ccccc21 | nt | nt | nt | 1% | nt
CCOc1ccccc1-c1cc(C(=O)N/N=C/c2cccnc2)c2ccccc2n1 | ? | -18% | 5.6µM* | -14% | -6
Cc1ccc(C)c(S(=O)(=O)N2CCN(CC(=O)NC(=O)NCc3ccccc3)CC2)c1 | 26µM* | -12% | ? | ? | -1
CCOC(=O)c1ccc[n+](C(C)C(=O)c2ccc(-c3ccccc3)cc2)c1 (stereo unspecified) | 2% | -18% | 10% | ? | -27
C=CCN(c1ccccc1)S(=O)(=O)c1cccc(C(=O)N2CCCC2)c1 | -9%[46.1 µM] | -8% | 10% | 20% | -26
COc1cccc(N2CCN(CC(=O)Nc3nnc(-c4ccccc4)s3)CC2)c1 | 0.79µM* | 6.3µM* | ? | 16µM* | -21
Cc1nc(N)sc1-c1csc(Nc2cccc(O)c2)n1 | 1% | ? | 15% | -28% | 70
O=C(Nc1ccc2oc(-c3cccnc3)nc2c1)c1ccc(-c2cccc(OC(F)(F)F)c2)o1 | 15%[46.1 µM] | nt | nt | ? | -82*
COC(=O)c1scc(C)c1NC(=O)c1ccc(Cl)cc1 | 5% | ? | -4% | -20% | nt
Cn1c(=O)c2c(ncn2CCOc2ccc(F)cc2)n(C)c1=O | -19%[46.1 µM] | ? | ? | ? | -31
CC(=O)NN1C(=O)c2ccc3c4c(ccc(c24)C1=O)C(=O)N(NC(C)=O)C3=O | nt | 10µM* | nt | -19% | -104*
CC1CCN(C(=O)c2ccc3c(c2NCCO)C(=O)c2ccccc2C3=O)CC1 | 9% | -24% | -8%[46.1 µM] | ? | 26
Brc1cccc(-c2cnn3c(-c4ccccc4)cc(-c4ccccc4)nc23)c1 | 12%[46.1 µM] | nt | 11%[46.1 µM] | 4% | 4
CCc1c(C)nc2ncnn2c1N1CCCC(C(=O)Nc2cc(F)ccc2C)C1 (stereo unspecified) | -8% | -30% | ? | 35µM* | -35
c1ccc(-c2ccc(C3=Nn4c(Cn5nnc6ccccc65)nnc4SC3)cc2)cc1 | 11µM* | -65% | ? | ? | -27
COc1cc(-c2nnc(CSc3nnc(Nc4ccc(C(C)C)cc4)s3)o2)cc(OC)c1OC | ? | 7.1µM* | ? | 13% | 41
Cc1nnc(SCC(=O)Nc2ccccc2NC(=O)CSc2nnc(C)s2)s1 | 5% | 7% | -5% | -7% | 13
Fc1ccc(-c2noc(-c3ccc4c(c3)CCO4)n2)cc1 | 10µM* | -1% | ? | -44% | 43
CN1CCN(c2nc(-c3cccs3)cc(C(F)(F)F)n2)CC1 | -29% | 2.8µM* | ? | -25% | -33
COc1cc(NC(=O)c2ccc(Br)o2)ccc1NC(=O)c1ccccc1Cl | ? | 10µM* | -10% | 0% | nt
COc1cccc(Nc2ncc(C#N)c(N)n2)c1 | -10%[46.1 µM] | -2% | ? | 27% | 41
Cc1ccc(NC(=S)NCC2CCCO2)cc1C (stereo unspecified) | -11% | -14% | 0% | 23% | -9
SMILES | LASV entry inh | HCV inh | Marburg entry inh | FMDV inh | HCMV antiviral
CCc1c(C)c2ccc(O)c(CN3CCN(c4ccccc4)CC3)c2oc1=O | ? | nt | ? | ? | -61*
COc1ccc2c(c1)CCc1cnc(N)nc1-2 | 1% | ? | ? | 29% | -68*
O=C(CCc1ccccc1)N/N=C/c1cccc([N+](=O)[O-])c1 | nt | 1% | nt | 8% | 87
Cc1ccc2cc(NC(=O)C3(C)CCN(C)C3)ccc2n1 (stereo unspecified) | nt | nt | nt | -10% | 9
Cc1ccc(-c2nnn(CC(=O)Nc3ccc(S(=O)(=O)N4CCC(C)CC4)cc3)n2)cc1 | -15% | ? | ? | -25% | -75*
Cc1ccc(OCc2nnc(SCC(=O)c3cccc([N+](=O)[O-])c3)n2C)cc1 | 9% | 8.9µM* | -2% | 0% | -22
CN(C)CCN1CCN(C2CN(Cc3cn(Cc4ccc(F)cc4)nn3)S(=O)(=O)C2)CC1 (stereo unspecified) | nt | nt | nt | -11% | 1
Cc1nc2ccccn2c1-c1csc(Nc2cccc(O)c2)n1 | ? | 0.89µM* | ? | ? | ?
COc1ccc(S(=O)(=O)N(CC(=O)Nc2cc(C)cc(C)c2)c2ccc(Cl)cc2)cc1 | 8%[46.1 µM] | nt | -16%[46.1 µM] | 0% | -32
Cc1ccc(S(=O)(=O)c2c(C)nn(C(C)(C)C)c2OC(=O)C(C)(C)C)cc1 | ? | ? | ? | ? | 32
COc1ccc(CNCc2cn(-c3cccc(F)c3)nc2-c2ccc(C)o2)cc1 | nt | 10µM* | nt | -17% | -26
COc1cc2c3nnc(-c4ccc(F)cc4)c-3cn(Cc3ccccc3F)c2cc1OC | ? | ? | ? | ? | -89*
COc1ccc(C(CNC(=O)c2ccc(S(=O)(=O)N(C)C)cc2)N(C)C)cc1 (stereo unspecified) | 5%[46.1 µM] | -5% | 2%[46.1 µM] | 6% | 39
CCCOc1ccc(/C=N/NC(=O)c2ccc3c(c2)OCO3)c(OCCC)c1 | 1% | -29% | -13%[46.1 µM] | -17% | 19
COc1cc(C=CC(=O)c2cc(OC)c(OC)c(OC)c2)cc(OC)c1OC | 7.9µM* | ? | ? | 13µM* | -97*
CCc1nc2sc3c(O)cc(=O)[nH]c3c2cc1C | 0%[46.1 µM] | 2% | 3%[46.1 µM] | -1% | -81*
Cc1sc2ncnc(N/N=C/c3ccc(O)cc3)c2c1C | ? | 11µM* | ? | 5% | -26
Cc1ccc(NC(=O)Cn2cc(C(F)(F)F)cc(Cl)c2=O)cc1S(=O)(=O)N1CCCCC1 | ? | ? | ? | -19% | 6
COCCN1C(=O)NC(c2ccc(Br)cc2)C(C(C)=O)=C1C (stereo unspecified) | nt | nt | 63%[14.2 µM] | nt | nt
C[C@]12CCCC3=CC(=O)C=C[C@@]31Oc1ccccc1C(=O)C2 | nt | nt | nt | nt | 6
Fc1ccc(NC(=S)Nc2cccc3ccccc23)cc1F | nt | ? | nt | 6% | -71*
CC(C)Oc1ccc(CNC(=O)C(C)n2ccc3cc(S(=O)(=O)N4CCCCCC4)ccc32)cc1 (stereo unspecified) | -22%[46.1 µM] | nt | nt | 15% | 7
COCCN1CCN(c2cc(-c3ccccc3)nc3cc(-c4cccc(F)c4)nn23)CC1 | ? | 10µM* | ? | 14µM* | -18
